High-throughput results deposited in PubChem by The Scripps Research Institute Molecular Screening Center.
The list is not random: actives were taken first. Their share in the collection is about 4.5%.
DAX1 inh-1: inhibits human nuclear receptor DAX1; inhibition, % at 6.75 µM; HEK293 Gal4-DAX1 luciferase reporter, luminescence; 340,000 compounds, 0.99% hits; P51843; AID 504766;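 active = inhibition above the mean over all tested compounds plus 3 SD, cut at about 4.2% in these data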;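 note: 0% = DAX1-transfected cells with DMSO and 100% = empty-vector control cells with DMSO; inhibition shows as a rise in luminescence from relieved DAX1 repression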
Target sequence (P51843 207-470 limits assumed): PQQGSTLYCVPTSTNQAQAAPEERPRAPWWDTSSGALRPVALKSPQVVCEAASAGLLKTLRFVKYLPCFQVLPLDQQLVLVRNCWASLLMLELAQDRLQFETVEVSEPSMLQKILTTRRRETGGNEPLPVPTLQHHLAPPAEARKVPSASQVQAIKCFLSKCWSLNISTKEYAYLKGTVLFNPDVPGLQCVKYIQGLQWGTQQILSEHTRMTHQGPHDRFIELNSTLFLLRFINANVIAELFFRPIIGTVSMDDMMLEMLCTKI
GAA850 FXN act: activators of GAA850 frataxin (FXN) promoter; HEK293 lucGAA850 FXN promoter luciferase reporter, 24 h; percent of 10 µM SAHA response; 360,000 compounds, 0.56% hits; activation, % at 6 µM;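 active = activation above the average of all compounds screened plus 3 SD, cutoff fixed separately per campaign, cut at about 7.5% in these data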;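 note: 0% = DMSO wells and 100% = 10 µM SAHA wells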
DAX1 inh-2: blocks DAX1 repression of SF-1 activated StAR promoter; HEK293T StAR-luciferase reporter, SF-1/DAX-1 repression relief; inhibition, % at 6.8 µM; 370,000 compounds, 1.1% hits;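 active = inhibition above the mean over all tested compounds plus 3 SD, cut at about 3.6% in these data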;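 note: 0% = DAX-1 cells with DMSO and 100% = cells lacking DAX-1 with DMSO; higher inhibition means more luminescence from relief of DAX-1 repression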
hgDAF-12 ag: activates the H. glycines DAF-12 receptor ligand-binding domain. HEK293 GAL4-hgDAF12 UAS-luciferase reporter, agonist luminescence; normalized to butyrate control. activation, % at 6.8 µM. 370,000 compounds, 1.8% hits;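 active = activation above a cutoff set at the mean of all screened compounds plus 3 SD, cut at about 10% in these data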;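 note: 0% = DMSO wells and 100% = sodium butyrate wells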
hcDAF12 agonist: H. contortus DAF-12 activation, primary screen; HEK293 hcDAF-12 lit1-tk-luc reporter, luminescence; 0% DMSO, 100% Δ7-dafachronic acid; 370,000 compounds, 1.4% hits; activation, % at 6.8 µM;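 active = activation above the mean of all tested compounds plus 3 SD, cut at about 5.5% in these data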;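 note: 100% = response to 3 µM Δ7-dafachronic acid high control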
ssDAF12 agonist: S. stercoralis DAF-12 activation, primary screen; HEK293 ssDAF-12/GRIP1 lit1-tk-luc reporter, luminescence; % of 3 µM dafachronic acid response; activation, % at 6.8 µM; 370,000 compounds, 1% hits; AID 652126;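 active = activation above the mean over all tested compounds plus 3 SD, cut at about 0.9% in these data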;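 note: 0% = DMSO-only wells and 100% = 3 µM delta7-dafachronic acid wells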
* = called active by the depositor; / = no result given.

SMILES	DAX1 inh-1	GAA850 FXN act	DAX1 inh-2	hgDAF-12 ag	hcDAF12 agonist	ssDAF12 agonist
CCCC(=O)Nc1ccc(S(=O)(=O)N2CCc3ccccc32)cc1	4.8*	0	0	1	-2	0
Cc1[nH]c2ccccc2c1C1(O)C(=O)N(C(C)C)c2ccccc21 (stereo unspecified)	1	0	0	2	5.8*	0
C[N+]1(CCC(=O)c2ccccc2)CCCCC1	1	0	0	-3	-1	1.7*
Cc1cc(O)c2/c(=N\N)c(-c3csc(C)n3)coc2c1	1	2	0	2	-1	-1
O=C(N/N=C/c1cccs1)c1cc(-c2cccc3ccccc23)n[nH]1	1	1	0	11*	0	-1
C[C@H]1CCCN1c1cccc2c1S(=O)(=O)N1CC[C@@H](C1)O2	/	/	0	1	-2	0
O=S1(=O)CC(N2CCCC2)CN1C1CCCCC1 (stereo unspecified)	/	/	4.3*	1	-1	-1
CCC(C)(C)C(=O)Nc1nnc(CCc2ccccc2)s1	4.7*	6	1	11*	5	1
Cc1ccc(OC(=O)c2ccc(S(=O)(=O)N(C)C)cc2)c(-n2nc3ccccc3n2)c1	4.3*	4	3	12*	3	0
O=C(CSc1nc2ccccc2c(=O)n1NC(=O)c1ccccc1)c1ccccc1	3	5	3	12*	4	1.2*
Oc1ccc(C[C@@H]2CNC(=S)N2CCCCC2CCCCC2)cc1	-1	1	-1	1	0	-1
O=C1N/C(=C/c2ccc(N3CCOCC3)o2)C(=O)N1c1cccc(Cl)c1	-1	8.9*	-1	-1	0	-2
Clc1ccc(-c2nnc3n2CCCC3)cc1Cl	0	-1	1	0	-1	-1
O=C(NC1CCCCCCC1)C1CCCN(S(=O)(=O)c2cnc[nH]2)C1 (stereo unspecified)	0	-2	0	0	0	-1
Cc1cc(NC(=O)CSc2nc(N)c(NC(=O)c3ccco3)c(=O)[nH]2)no1	7.5*	2	-1	-3	-2	-1
Cc1ccc(S(=O)(=O)Nc2c(C)nc3nc(C)[nH]n3c2=O)cc1	-1	-1	0	-4	0	-1
CCc1ccc2nc3sc(C(=O)O)cc3cc2c1	0	6	3	7	6.1*	-1
COc1ccc(C(=O)O/N=C(\N)c2ccccn2)cc1	-3	-8	0	-6	-2	-2
CCOc1ccccc1CN1CCN(Cc2nc3c(s2)CCCC3)CC1CCO (stereo unspecified)	0	2	0	-2	-1	-1
Cc1nn(-c2ccccc2)c2sc(C(=O)NC3CCCc4ccccc43)cc12 (stereo unspecified)	/	/	1	-2	0	-1
COC(=O)c1ccccc1NC(=O)C1CCN(c2ncnc3c2nc2n3CCCCC2)CC1	4.8*	2	0	3	0	-1
COc1ccc(Br)cc1S(=O)(=O)NCCCN1CCOCC1	2	0	0	1	-2	-1
Nc1nc(CSc2ccccn2)nc(Nc2ccccc2)n1	4	4	4	11*	5	1
N#Cc1ccccc1OCC(=O)NC1CCCCCC1	3	1	2	11*	5	0
O=c1c(O[C@H]2O[C@@H](CO)[C@H](O)[C@@H](O)[C@@H]2O)c(-c2ccc(O)cc2)oc2cc(O)cc(O)c12	2	-1	0	4	-2	-1
SMILES	DAX1 inh-1	GAA850 FXN act	DAX1 inh-2	hgDAF-12 ag	hcDAF12 agonist	ssDAF12 agonist
CCc1cc(C(=O)NNC(=S)Nc2ccccc2C)cs1	2	7	3.6*	12*	2	0
CSc1ccccc1NC(=O)CN(C)Cc1c(O)ccc2ccccc12	2	0	0	-3	6.2*	-1
COc1ccc(OCc2cc(C(=O)N3CCCC(OC)C3)no2)c2ccccc12 (stereo unspecified)	2	7	3	6	4	0
Cc1ncsc1C(=O)Nc1nc2c(s1)CC(C)CC2 (stereo unspecified)	1	6	3	13*	3	0
CCOc1ccc(NS(=O)(=O)c2cc(NC(=O)CCC(=O)c3cccs3)ccc2Cl)cc1	5.8*	1	0	-3	-4	-2
Cc1cccc(C(=O)OCC(=O)N2CCCCCC2)c1O	4.5*	5	2	2	5	0
CCOc1ccc(/C=C2\SC(=S)N(N3C(=O)C4CC4C3=O)C2=O)cc1 (stereo unspecified)	-1	3	1	2	5.7*	-2
CC1=NC(=O)C(N=Nc2ccccc2C(=O)O)N1c1ccccc1 (stereo unspecified)	/	-2	0	5	4	0
O=C(NC(=S)Nc1ncc(Br)cc1Br)c1cncc(Br)c1	2	1	0	0	-2	-2
Cc1nn(-c2ccccc2)c2sc(C(=O)NC3CCCCCC3)cc12	/	/	0	2	-3	-1
O=C(O)c1cccc(N2C(=O)C3CC=CCC3C2=O)c1 (stereo unspecified)	1	-2	1	2	0	-1
CCOc1ccc(C(=O)Nc2ncccc2Cl)cc1	1	4	1	11*	2	0
CCC(C)NC(=S)N(Cc1cc2cc(C)ccc2n2nnnc12)CC(C)(C)NC(C)C (stereo unspecified)	0	2	0	-1	-1	-1
COC(=O)c1ccc(Cn2nnc3c(=O)[nH]c(C4CCCN(S(=O)(=O)c5ccc(C)cc5)C4)nc32)cc1 (stereo unspecified)	0	3	0	-1	5.6*	-1
CC1CCC2(CC1)NC(=O)N(CC(=O)NCCc1c[nH]c3ccccc13)C2=O (stereo unspecified)	1	0	-2	3	2	0
CC(C)(C)N(Cc1cn(CC2CCCCC2)nn1)S(=O)(=O)c1ccc(F)cc1Br	/	/	-1	1	-1	-2
Clc1ccc(-n2nnnc2CN2CCOCC2)cc1	6.0*	2	-1	-1	0	-1
Cc1ccccc1CSCC1Nc2ccc(C(=O)NCCc3ccccc3)cc2NC1=O (stereo unspecified)	3	0	1	0	1	-1
CC(=O)Nc1ccc(C(=O)NNC(=O)c2cccc(C)c2)cc1	1	2	1	1	-1	-1
O=C(O)CSc1nnc(Cc2cccc3ccccc23)n1-c1cc(C(F)(F)F)cc(C(F)(F)F)c1	5.7*	-1	0	-1	2	-1
CC(C)Oc1cccc(C(=O)N2CCCC2)c1	-1	2	0	0	1	1.1*
OCCN1CCN(c2ncnc3c2ncn3[C@H]2CN(Cc3ccc(Cl)cc3)C[C@@H](CO)O2)CC1	/	0	0	3	-1	-1
CC1CCCN(CCCNS(=O)(=O)c2ccc3c(c2)CCN3C(=O)C2CC2)C1 (stereo unspecified)	0	1	1	-2	-1	-1
CCC[C@H]1[C@@H](OC(=O)NCc2cccs2)CC[C@@]23CCCN2C(=O)CCC[C@@H]13	/	/	/	1	-1	-1
c1ccc2sc(-c3ccncc3)nc2c1	1	4	1	5	0	-1
